Test [1] can be described thus: CCTE_Simmons_MITO_inhib_resp_rate: CCTE's HepG2 Seahorse XF Respirometric Screening Assay at Inhibited Respiratory State [full ETC block], Simmons Lab (AID 2284006). As to conditions: actives raise or lower the signal. In short, it runs like this:
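Inhibited respiration was taken as HepG2 oxygen consumption after rotenone/antimycin A, which followed test-compound and FCCP injections. Chemicals were tested at seven final concentrations from 125 nM to 100 uM. Activity was fitted bidirectionally relative to DMSO.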

Test [2] can be described thus: CCTE_Simmons_MITO_viability: CellTiter-Glo Viability Assessment for CCTE's HepG2 Seahorse XF Respirometric Screening Assay [post-hoc], Simmons Lab (AID 2284007; active = hit-call score of the fitted dose curve at least 0.9, where 1 is the maximum;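 for AC50: cells exposed to chemical for 90 min before the ATP read; actives lower ATP signal relative to DMSO baseline meaning reduced viability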). In short, it runs like this:
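HepG2 cells; test chemical 7 conc. (125 nM–100 uM final) × 90 min; then luminescent ATP detection. DMSO vehicle. Positive control dichlone, 8 conc. from 10 nM to 100 uM final. Loss-of-signal endpoint.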
Background: ATP-based viability assays read luminescence as a measure of living cells.

Test [3] can be described thus: CCTE_Harrill_HTTr_Viability_MCF7: CCTE's 6-hour Cell Viability Assessment for the High-Throughput Transcriptomics (HTTr) Platform, in MCF-7 cells cultured in DMEM + 10% fetal bovine serum, Harrill Lab (AID 2284010). In short, it runs like this: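 Viability measured through PI dye exclusion by high-content imaging at 6 h post-dosing.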
Test [4] is described as follows: CCTE_Harrill_HTTr_Apoptosis_MCF7: CCTE's 6-hour Apoptosis Assessment for the High-Throughput Transcriptomics (HTTr) Platform, in MCF-7 cells cultured in DMEM + 10% fetal bovine serum, Harrill Lab (AID 2284011). In short, it runs like this: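 Apoptosis in MCF-7 cells grown in DMEM with 10% fetal bovine serum was scored after a six hour exposure by high content imaging of caspase-3/7 activation (CellEvent Caspase 3/7 Green), with DMSO serving as negative control and baseline.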

Test [5] in a line: CCTE_Harrill_HTTr_CellCount_MCF7: CCTE's Cell Proliferation Assessment for the High-Throughput Transcriptomics (HTTr) Platform, Harrill Lab (AID 2284012; active = hit-call score of the fitted dose curve at least 0.9, where 1 is the maximum;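 note: count of Hoechst-stained nuclei per well by high-content imaging in MCF-7 cells; cells exposed to compound for six hours; intended direction is loss of nuclei count meaning fewer cells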). In outline: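 Nuclei counting (Hoechst, high content imaging) in MCF-7 after a 6 h treatment at eight concentrations. Activity fitted bidirectionally, DMSO as negative control.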
The nature of test [6]: CCTE_Shafer_MEA_acute_spike_number: CCTE's Neural Acute Assay for Total Number of Spikes, Shafer Lab (AID 2284008).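 For AC50: curve fitted for decrease in spike count so AC50 reflects inhibitors.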 In outline:
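Using an adaptive detector set to 8x rms noise, spikes were counted in 40-min windows before and after compound addition (0.03-40 uM) to rat cortical networks at 37 C; the well-level change from baseline was analysed relative to DMSO.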

Test [7] in a line: CCTE_Shafer_MEA_acute_firing_rate_mean: CCTE's Neural Acute Assay for Mean Firing Rate, Shafer Lab (AID 2284009).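 Note: analyzed for loss of signal so actives lower firing rate relative to DMSO.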 In outline:
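Percent change in well-mean firing rate was derived from extracellular spikes detected at 8x rms noise (300-5000 Hz band-pass) before and after a 40-min compound exposure. Cultures were primary rat cortical neurons, tested at 0.03-40 uM.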

The nature of test [8]: CCTE_Shafer_MEA_acute_burst_number: CCTE's Neural Acute Assay for Single-Electrode Bursts, Shafer Lab (AID 2284013). In outline: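 Spontaneous network activity of primary rat cortical neurons was recorded extracellularly on microelectrode arrays at 37 C, with 40-min periods before and during exposure to 0.03-40 uM compound on DIV 13 or 15.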
Test [9] is described as follows: CCTE_Shafer_MEA_acute_burst_duration_mean: CCTE's Neural Acute Assay for Mean Burst Duration, Shafer Lab (AID 2284014).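 Note: hits are decreases in mean burst duration relative to DMSO controls.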 In short, it runs like this: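 Read-out is the per-well percent change in mean burst duration (first to last spike within a single-electrode burst) between 40-min recordings before and after compound. Cultures were primary rat cortical neurons on MEAs, dosed at 0.03-40 uM on DIV 13 or 15.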

Test [10] can be described thus: CCTE_Shafer_MEA_acute_per_burst_spike_number_mean: CCTE's Neural Acute Assay for Average Number of Spikes Per Burst, Shafer Lab (AID 2284015).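 Note: hits are decreases in mean spikes per burst versus baseline.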 In outline:
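Percent change in mean spikes per single-electrode burst is compared between a 40 min baseline and a 40 min recording with compound (0.03-40 uM). Cultures were rat cortical neurons on MEA plates at DIV 13 or 15, recorded at 37 C, with DMSO as the negative control.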

The nature of test [11]: CCTE_Shafer_MEA_acute_interburst_interval_mean: CCTE's Neural Acute Assay for Mean Interburst Interval, Shafer Lab (AID 2284016).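 Note: percent change of mean interburst interval versus each well's own pre-dose baseline; curves fitted for decrease in interburst interval relative to DMSO.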 In outline: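 Percent change in mean single-electrode interburst interval was calculated per well from 40 min recordings before and after compound (0.03-40 uM). Recordings were made at 37 C on rat cortical cultures at DIV 13 or 15, with spikes detected at 8x rms threshold.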

The nature of test [12]: CCTE_Shafer_MEA_acute_burst_percentage_mean: CCTE's Neural Acute Assay for Percentage of Spikes in a Burst, Shafer Lab (AID 2284017).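 For AC50: curve fitted for loss of signal so potency reflects decreased burst percentage.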 In outline:
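Well-level mean burst percentage from a 40-min recording after compound (0.03-40 uM) expressed as percent change from a 40-min baseline at 37C. Cultures: primary rat cortical neurons on MEA, dosed on DIV 13 or 15; fitted downward relative to DMSO.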

Test [13] can be described thus: CCTE_Shafer_MEA_acute_burst_percentage_std: CCTE's Neural Acute Assay for Standard Deviation of Burst Percentage, Shafer Lab (AID 2284018).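 Note: fitted in the negative direction so actives lower burst percentage SD.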 In short, it runs like this:
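Value is percent change from baseline in the across-electrode SD of spikes-in-bursts percentage, wells with >/= 10 active electrodes. Acute 40-min exposure to 0.03-40 uM on DIV 13 or 15 rat cortical cultures, recorded at 37 C after 40-min baseline.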

A short description of test [14]: CCTE_Shafer_MEA_acute_per_network_burst_spike_number_mean: CCTE's Neural Acute Assay for Average Number of Spikes in a Network Burst, Shafer Lab (AID 2284019).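 For AC50: curve fitted for loss of signal so actives reduce spikes per network burst.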 In short, it runs like this:
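Read-out is mean spike count per network burst, taken as percent change between a 40-min pre-exposure and a 40-min post-exposure recording per well. Rat primary cortical neurons on MEAs at 37 C, DIV 13 or 15; compounds at 0.03-40 uM.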

Test [15] is described as follows: CCTE_Shafer_MEA_acute_per_network_burst_spike_number_std: CCTE's Neural Acute Assay for Standard Deviation of Number of Spikes in a Network Burst, Shafer Lab (AID 2284020).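 Note: fitted for decrease in spike-number SD versus DMSO so actives lower it.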 In outline:
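Spontaneous network activity of primary rat cortical neurons is recorded extracellularly before and after a 40-min compound exposure (0.03-40 uM) at 37 C. The endpoint is the well's percent change in burst spike-number SD.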

Test [16] is described as follows: CCTE_Shafer_MEA_acute_per_network_burst_electrodes_number_mean: CCTE's Neural Acute Assay for Mean Number of Electrodes in a Network Burst, Shafer Lab (AID 2284021).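 Note: curves fitted for decreases only so hits reduce electrodes per burst.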 In outline:
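Percent change from baseline in average electrode count per network burst, rat cortical cultures on 48-well MEAs; 40-min recordings each side of exposure, DIV 13 or 15; threshold 8x rms noise; DMSO as negative control.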

A short description of test [17]: CCTE_Shafer_MEA_acute_network_burst_percentage: CCTE's Neural Acute Assay for Percentage of Network Bursts, Shafer Lab (AID 2284022).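 Note: curves fitted for loss so actives lower network burst percentage.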 In outline: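 On DIV 13 or 15, at least three wells of rat cortical neurons per compound are dosed at 0.03-40 uM. Spontaneous firing is detected at 8x rms noise for 40 min before and after dosing at 37 C. The percent change in network-burst spike share is reported.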

The nature of test [18]: CCTE_Shafer_MEA_acute_cross_correlation_area: CCTE's Neural Acute Assay for Area of Cross Correlation, Shafer Lab (AID 2284024).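 Note: area under pooled inter-electrode spike cross-correlation near zero lag as percent change from own baseline; curves fitted for loss of cross-correlation area so actives lower synchrony.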 In outline:
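Extracellular recordings from cultured rat cortical neurons measure network synchrony as cross-correlation area; each well's post-compound value (0.03-40 uM, 40 min) is compared with its own 40 min baseline to give percent change.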

Results filed as inconclusive are left out. Calls of active or inactive are those of the source. Rule for the calls, unless noted: active = hit-call score of the fitted dose curve at least 0.9, where 1 is the maximum; inactive = score below 0.9.

Consider `O=C1CCC(C2CCCCC2)CC1`, for which the result in test [1], in test [2], in [3], in [4] and in [5] was inactive.
Take `Cc1cc2c(cc1C(F)(F)F)N(C(=O)Nc1ccc(Oc3cccnc3C)nc1)CC2`: the compound was called inactive in test [1], in test [2], in [6], in test [7], in test [3] and in [4]. Further, the call in test [8], in test [9], in test [10], in test [11], in test [12] and in test [13] was inactive. For the same compound, the compound was called inactive in [14], in [15], in test [16], in [17] and in test [18].
With `CC(C)(O)c1ccc(CNC(=O)c2cccnc2Oc2ccc3nonc3c2)cc1`, the call in [1], in test [2], in [3] and in [4] was inactive.
As to `COc1cccc([C@H](O)C2CCN(CCc3ccc(F)cc3)CC2)c1OC`, the AC50 (as a rule, the concentration at which the activity in the assay is half-maximal) in [6] was 2.87 µM (active); in [7], 2.87 µM (active); in test [8], 2.88 µM (active); in test [15] it was 6.88 µM (active). Also, the result in [3], in test [4], in test [9], in test [10], in test [11] and in [12] was inactive. For the same compound, the call in test [13], in [14], in test [16], in test [17] and in test [18] was inactive.
Consider `Cc1c2ccccc2c(C)c2c1ccc1ccccc12`, for which the compound was classed as inactive in [1], in test [3], in [4], in [5], in test [8] and in test [9]. Also, the compound was classed as inactive in test [10], in test [14], in test [15], in [16], in [17] and in test [18]. The AC50 in test [2] was 19.4 µM (active); in test [6], 20 µM (active); in [7], 20 µM (active); in test [11], 7.49 µM (active); in [12], 29.7 µM (active); in test [13], 35.2 µM (active).
Take `CC(O)CC(C)(C)O` (stereo not given): the call in [6], in test [7], in [3], in [4], in test [5] and in test [8] was inactive. For the same compound, the result in [9], in test [10], in test [11], in test [12], in test [13] and in [14] was inactive. Moreover, the compound was called inactive in [15], in test [16], in test [17] and in test [18].
Consider `CC(C)(C)c1cc(/C=C2\SC(N)=NC2=O)cc(C(C)(C)C)c1O`, for which the results for the AC50 in test [6], in test [7] and in test [11] were 14.7 µM (active), 14.8 µM (active) and 14.6 µM (active), respectively. Moreover, the outcome in test [3], in test [4], in test [5], in [8], in test [9] and in test [10] was inactive. The result in test [12], in test [13], in test [14], in [15], in test [16] and in test [17] was inactive. Moreover, in [18], the call was inactive.
As to `NCc1cccc(C2CCN(C(=O)c3ccc(C#Cc4ccccc4F)o3)CC2)c1`, the call in [1], in test [2], in test [5], in test [9], in [13] and in test [14] was inactive. Besides, the compound was called inactive in test [18]. Moreover, the AC50 in [6] is 9.02 µM (active); in test [7] it was 9.02 µM (active); in test [3] it was 50 µM (active); in test [4], 61.4 µM (active); in test [8] it was 8.95 µM (active); in test [10], 35.3 µM (active). In addition, the AC50 in test [11] was 4.14 µM (active); in test [12], 30.8 µM (active); in [15] it was 20 µM (active); in test [16], 20 µM (active); in test [17], 31.4 µM (active).
Consider `O=C1O[C@H]([C@@H](O)CO)C(O)=C1O`, for which the result in [6], in test [7], in test [3], in test [4], in test [5] and in test [8] was inactive. Moreover, the compound was called inactive in test [9], in test [10], in test [11], in [12], in test [13] and in [14]. Further, the outcome in test [15], in test [16], in test [17] and in [18] was inactive.
Consider `CC/C(=C(/CC)c1ccc(O)cc1)c1ccc(O)cc1`, for which the AC50 in test [1] is 6.72 µM (active); in test [2], 12 µM (active); in test [6], 8.49 µM (active); in [7], 8.49 µM (active); in test [10], 6.76 µM (active); in test [12], 10.6 µM (active). Also, the AC50 in test [13] is 35.4 µM (active); in [14], 5.3 µM (active); in test [16] it was 20 µM (active); in test [17], 10.5 µM (active). Besides, the outcome in test [3], in test [4], in test [8], in test [9], in test [11] and in test [15] was inactive. Also, in test [18], the call was inactive.
Regarding `O=C1c2ccccc2C(=O)N1CCc1noc(-c2ccc(CN3CCCCCC3)s2)n1`, the compound was called inactive in test [1], in test [2], in test [3], in test [4] and in test [5].
In the case of `C[C@]12CC[C@@H]3c4ccc(O)cc4CC[C@H]3[C@@H]1CC[C@H]2O`, the call in test [1], in test [2], in [6], in test [7], in test [3] and in test [4] was inactive. For the same compound, the compound was classed as inactive in [5], in test [8], in test [9], in test [10], in test [11] and in test [12]. Further, the compound was classed as inactive in [13], in test [14], in [15], in test [16], in test [17] and in test [18].

For the origin of these results see PubChem BioAssay (EPA / NIEHS).
